“And” between values parts separate entries of the source, which are not always exact repeats. Identical values can stand only once. Among all 16,000 compounds or so, about 5,700 (36%) were called active. Not shown: some 24% with an inconclusive outcome. Calls follow the shape of the dose curve; as a rule, active = well fitted curve in the direction sought with a large enough effect; inconclusive = small, poorly fitted or top-dose-only effect, or effect the other way; inactive = no such curve, though single readings can be large or run the other way. The list shows a part of the results.

Experimental findings from PubChem BioAssay AID1851 (National Center for Advancing Translational Sciences (NCATS), 2009) are described below.
% is scaled to controls: 0 for no effect and ±100 for the full control effect.

The target in the test is Cytochrome P450 1A2 (Homo sapiens) (UniProt P05177). The experiment in a line: Cytochrome panel assay with activity outcomes. Particulars: recombinant CYP, pro-luciferin dealkylation, luminescence, p450-cyp1a2; series mostly up to 57.1 µM; activity, negative = inhibition: at the top concentration.
Chain of Cytochrome P450 1A2 (Homo sapiens) (P05177 whole entry, looked up): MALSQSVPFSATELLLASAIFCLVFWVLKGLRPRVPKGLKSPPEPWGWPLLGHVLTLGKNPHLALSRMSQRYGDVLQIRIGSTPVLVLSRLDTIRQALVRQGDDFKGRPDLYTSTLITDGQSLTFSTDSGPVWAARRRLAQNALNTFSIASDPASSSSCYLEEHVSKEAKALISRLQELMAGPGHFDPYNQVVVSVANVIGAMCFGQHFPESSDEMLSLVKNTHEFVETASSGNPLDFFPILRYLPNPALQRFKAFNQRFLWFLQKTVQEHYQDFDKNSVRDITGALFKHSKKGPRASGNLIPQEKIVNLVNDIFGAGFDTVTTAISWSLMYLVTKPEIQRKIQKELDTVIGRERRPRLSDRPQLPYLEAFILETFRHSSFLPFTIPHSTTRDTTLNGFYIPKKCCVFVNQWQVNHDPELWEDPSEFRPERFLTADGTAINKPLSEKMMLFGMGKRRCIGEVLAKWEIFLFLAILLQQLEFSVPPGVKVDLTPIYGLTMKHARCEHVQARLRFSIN
For the compound `CC(NC(=O)Cn1cnc([N+](=O)[O-])n1)c1ccccc1` (stereo not given), the “activity, negative = inhibition” value was 3.46% (inactive).

By AC50 is commonly meant the concentration giving half of the maximal activity seen. For the compound `CCN1C(=O)C(O)(CC(=O)/C=C/C=C/c2ccccc2)c2ccccc21` (stereo not given), the AC50 was 10 µM (active).

In the case of `O=C(NNC(=O)c1sc2ccccc2c1Cl)Nc1ccc(Cl)cc1`, the AC50 is 0.501 µM (active).

With `Cc1noc(C)c1-c1nc(Nc2ccc(F)cc2)c2ccccc2n1`, the AC50 was 0.251 µM (active).

Regarding `CCOC(=O)c1ccc(-c2ccc(CO)o2)cc1`, the AC50 was 2.51 µM (active).

With `COc1ccc(CCNC[C@H](O)c2ccc(O)cc2)cc1OC`, the “activity, negative = inhibition” value is -7.59% (inactive).

Consider `COCCn1c(=O)c(C)nc2cnc(N3CCN(C)CC3)nc21`, for which the AC50 was 15.8 µM (active).

`COc1ccc(N2CCN(C(=S)Nc3cc(C)cc(C)c3)CC2)cc1`: the “activity, negative = inhibition” value is -5.23% (inactive).

Consider `Cc1ccccc1NC(=O)CSc1nnc(-c2ccccc2)n1-c1ccccc1`, for which the “activity, negative = inhibition” value was -28.6% (inactive).

As to `CCN(CC)c1ccc(/C=C/c2nc3ccccc3s2)cc1`, the concentration at half-maximal activity (AC50) was 2.51 µM (active).

For `COCC(=O)N1CCC2(CC1)CN(C(c1ccccc1)c1ccccc1)C2`, the “activity, negative = inhibition” value is -6.23% (inactive).

Take `CC(C)(C)CNC(CO)C12CC3CC(CC(C3)C1)C2` (stereo not given): the “activity, negative = inhibition” value was -2.52% (inactive).

On to `CCNc1ncc2nc(-c3ccccc3)c(=O)n(Cc3cccs3)c2n1`, for which the AC50 is 0.316 µM (active).

With `CNc1nc(-c2ccccc2C(F)(F)F)nc2ccccc12`, the AC50 is 0.251 µM (active).

As for `COC(=O)[C@@H]1C[C@H]1[C@@H](NC(=O)c1ccccc1)c1ccccc1`, the AC50 is 5.01 µM (active).

With `Cc1cccc(OCC(=O)N2CCC(N3CCCCCC3)CC2)c1`, the “activity, negative = inhibition” value is -6.34% (inactive).

As to `c1cncc(-c2cc(-n3ccnc3)ncn2)c1`, the AC50 was 0.1 µM (active).

Take `CSc1nc(C)c2c(n1)N(c1ccc(C(F)(F)F)cc1)CC2`: the AC50 is 0.316 µM (active).

In the case of `NNC(=O)c1nn(-c2ccc(Cl)cc2)ccc1=O`, the AC50 was 15.8 µM (active).

`Cn1c(=O)c2[nH]c(COCc3nc4c([nH]3)c(=O)n(C)c(=O)n4C)nc2n(C)c1=O`: the “activity, negative = inhibition” value was 4.47% [at 2.29 µM] (inactive).

Regarding `O=C1C(Cc2ccccc2)C(c2ccccc2)N1c1ccccc1` (stereo not given), the AC50 is 5.01 µM (active).

Regarding `COC(=O)[C@@]1(Cc2ccc(F)cc2)[C@H]2c3cc(C(=O)N(C)C)n(CCCNc4ccc(C(F)(F)F)cc4Cl)c3C[C@H]2CN1C(=O)c1ccccc1`, the “activity, negative = inhibition” value was -17% (inactive).

Turning to `Cc1ccc(-c2nnc(-c3ccc(NC(=O)c4cccs4)cc3)o2)cc1`, the “activity, negative = inhibition” value is -23.1% (inactive).

`Cc1ccc(Nc2nc(Cl)nc(N(C)C#N)n2)cc1`: the concentration at half-maximal activity (AC50) is 3.55 µM (active).

Take `COc1ccc(CNc2nc(-c3ccccc3CN(C)C)nc3ccccc23)c(OC)c1`: the AC50 was 10 µM (active).

Turning to `O=C1O/C(=C\Br)CC[C@@H]1c1cccc2ccccc12`, the “activity, negative = inhibition” value is 1.77% (inactive).

Consider `O=C1N=C(N2CCOCC2)S/C1=C/c1cccs1`, for which the AC50 is 5.62 µM (active).

In the case of `C/C(CCN1CCCCc2nc(C)c(C)cc21)=N\O[C@@H](C)c1cn([C@H](CO)Cc2ccccc2)nn1`, the activity, negative = inhibition was -1.07% [at 11.4 µM] (inactive) and -1.23% [at 11.4 µM] (inactive).

In the case of `Cc1cc(C)c(C#N)c(OCC(=O)c2ccc(Br)cc2)n1`, the AC50 was 1.26 µM (active).

With `CN(Cc1ccco1)c1ccnc(-c2ccoc2)n1`, the AC50 was 12.6 µM (active).

On to `Cc1cc(C(C)(C)C)cc(C)c1CC1=NCCN1`, for which the “activity, negative = inhibition” value is 9.92% (inactive).

As to `CCC/C=C(\CCC)C(NS(=O)(=O)c1cccs1)c1ccc(C(=O)OC)cc1` (stereo not given), the AC50 is 12.6 µM (active).

For the compound `c1ccc(CNc2ccnc(-c3ccoc3)n2)cc1`, the AC50 was 2.51 µM (active).

For `COC(=O)C(Cc1ccc(OC(=O)c2ccc(C(F)(F)F)cc2)cc1)N1Cc2ccccc2C1=O` (stereo not given), the “activity, negative = inhibition” value was -9.91% (inactive).

On to `O=C(Nc1ccc(Nc2ccc3c(c2)C(=O)c2ccccc2C3=O)c2c1C(=O)c1ccccc1C2=O)c1ccccc1`, for which the AC50 was 1.58 µM (active).

As for `COc1ccc(CCCC(=O)NC2CCCCC2)cc1`, the AC50 was 25.1 µM (active).

For `CC(C)NC[C@@H](O)c1ccc(O)c2ncccc12`, the activity, negative = inhibition was -12.1% [at 2.29 µM] (inactive).

Regarding `CN(C)CCCNc1c(C(=O)O)cnc2c1cnn2C`, the “activity, negative = inhibition” value was 3.5% (inactive).

Consider `CN(C)c1ccc(-c2cncnc2Nc2ccc(F)cc2)cc1`, for which the AC50 was 0.501 µM (active).

As to `O=c1c2c(-c3cccs3)csc2[nH]c(=S)n1-c1ccccc1`, the AC50 was 12.6 µM (active).

`NS(=O)(=O)c1cc(C(=O)O)c(O)c2ccccc12`: the “activity, negative = inhibition” value was -19.2% [at 11.4 µM] (inactive).

With `O=C(NCCCN1CCN(Cc2ccccc2)CC1)C1CCN(S(=O)(=O)N2CCCC2)CC1`, the “activity, negative = inhibition” value is -6.36% (inactive).

Regarding `COC(=O)[C@@]1(Cc2ccc(F)cc2)[C@H]2c3cc(C(=O)N4CCCC4)n(Cc4ccc(C)c(F)c4F)c3C[C@H]2CN1C(=O)c1ccccc1`, the “activity, negative = inhibition” value was -20.7% (inactive).

With `Cc1cccc(/C(N)=N/OC(=O)CCCN2C(=O)c3ccccc3C2=O)c1`, the AC50 is 15.8 µM (active).

Take `C[N+]1(CCOc2ccc([N+](=O)[O-])cc2)CCOCC1`: the “activity, negative = inhibition” value was -1.1% (inactive).

With `C=CCNC(=O)c1ccc(-c2nc(-c3ccc(Cl)c(Cl)c3)cs2)cc1`, the “activity, negative = inhibition” value is -28.6% (inactive).

For the compound `COc1ccc2c(c1)CCc1c(C(=O)N3CCCCCC3)noc1-2`, the AC50 is 6.31 µM (active).

`C/C(=N\NC(=O)c1[nH]c2c([N+](=O)[O-])cc(C)cc2c1-c1ccccc1)c1cccnc1`: the AC50 is 1.26 µM (active).

Turning to `CCCCCCC1CC(C)(/C(C)=N/NC(N)=O)OC1=O` (stereo not given), the “activity, negative = inhibition” value was -17.7% (inactive).

`CCNc1ncc2nc(C)c(=O)n(C3CC3)c2n1`: the AC50 was 5.01 µM (active).

With `CC(C)(C)[Si](C)(C)c1c2c(nc3ccc(OCc4ccccc4)cc13)-c1cccc(=O)n1C2`, the AC50 is 5.01 µM (active).

With `C=CCOc1ccc2cccc(/C=N/NC(=O)c3cc4cc([N+](=O)[O-])ccc4s3)c2c1`, the AC50 was 2.24 µM (active).

With `c1ccc(-c2nc(CSc3n[nH]c(-c4cccs4)n3)cs2)cc1`, the AC50 was 2.82 µM (active).

Consider `COc1ccc(C(=O)NNC(=S)NC(=O)c2ccco2)cc1`, for which the AC50 result is “inactive”.

With `CN1CCN(CCCN)CC1`, the activity, negative = inhibition is -19.9% [at 11.4 µM] (inactive).

Regarding `O=C(Nc1cccc(F)c1)N1CCCC2(CCN(C(=O)c3ccncc3)CC2)C1`, the AC50 was 12.6 µM (active).

As for `CC1CCCC(C)N1CC(O)COCC1COc2ccccc2O1` (stereo not given), the “activity, negative = inhibition” value is 8.29% (inactive).

Take `CCCCC#Cc1nc(N)c2ncn([C@@H]3O[C@@H](C(=O)NCC)[C@H](O)[C@@H]3O)c2n1`: the AC50 result was “inactive”.

For the compound `Cc1cc(C)n(-c2ccc(Cl)c(C(=O)O)n2)n1`, the “activity, negative = inhibition” value was -1.29% (inactive).

For the compound `COc1ccccc1CNc1ccnc(-c2ccccc2Cl)n1`, the AC50 is 5.01 µM (active).

With `Cc1onc(-c2ccccc2)c1C(=O)NC(CC(=O)O)c1ccc(OC(C)C)cc1` (stereo not given), the “activity, negative = inhibition” value is -19.1% (inactive).

Regarding `COc1ccc(C(=O)O/N=C/c2ccc(S(=O)c3ccc(Cl)cc3)nc2)cc1` (stereo not given), the “activity, negative = inhibition” value is -7.11% (inactive).

In the case of `C#CCCCO/N=C1/C[C@@H](O)[C@@H](O)[C@@H]2[C@@H]3C(=O)N(CC)C(=O)[C@H]3CC[C@H]12`, the activity, negative = inhibition is -27.8% [at 11.4 µM] (inactive).

For the compound `N=C(N)N1CCc2ccccc2C1`, the activity, negative = inhibition is -6.45% [at 25.6 µM] (inactive).

With `CCCN[C@@H](C)C(=O)Nc1ccccc1C`, the “activity, negative = inhibition” value was -15.8% (inactive).
